Results taken from the supplement of paper PMC6555819.

Legend:
Test in all cases: PBM binding z-score (relative to random genomic background probes); higher = stronger binding; sequences stand for … in GC…GCGATTGACAGCGTAGAATGAAGG
[1] = test system: FXR:RXRa (NR concentration 270 nM, RXRa partner concentration 90 nM)
Summary of the method: (§1)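 The probes on custom Agilent 4×180K protein-binding microarrays were double-stranded, with 34-nt variable regions bearing direct-repeat seeds, single-nucleotide variants, half-site ablations and random human genomic background sequences. Incubation lasted 1 h with ligand-free nuclear receptor dimers in PBS pH 7.4, 2% milk, 0.02% Triton X-100, 1 mM DTT, 0.2 mg/mL BSA and 0.4 mg/ml salmon testes DNA. Antibodies against each partner (one per run) detected bound dimers, and fluorescence scans were regression-normalized. Binding z-scores take the random background probes as reference.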

[2] = test system: LXRa:RXRa (NR concentration 270 nM, RXRa partner concentration 90 nM)
Summary of the method: as §1

[3] = test system: LXRa homodimer (NR concentration 270 nM)
Summary of the method: as §1

[4] = test system: LXRb:RXRa (NR concentration 270 nM, RXRa partner concentration 90 nM)
Summary of the method: as §1

[5] = test system: PPARa:RXRa (NR concentration 270 nM, RXRa partner concentration 90 nM)
Summary of the method: as §1

[6] = test system: PPARg:RXRa (NR concentration 180 nM, RXRa partner concentration 90 nM)
Summary of the method: as §1

[7] = test system: PPARg:RXRa 270nM:90nM, anti-RXR (NR concentration 270 nM, RXRa partner concentration 90 nM)
Summary of the method: as §1

[8] = test system: PPARg:RXRa 30nM:10nM, anti-RXR (NR concentration 30 nM, RXRa partner concentration 10 nM)
Summary of the method: as §1

[9] = test system: PPARg:RXRa 90nM:30nM, anti-RXR (NR concentration 90 nM, RXRa partner concentration 30 nM)
Summary of the method: as §1

| Sequence | PBM binding z-score [1] | PBM binding z-score [2] | PBM binding z-score [3] | PBM binding z-score [4] | PBM binding z-score [5] | PBM binding z-score [6] | PBM binding z-score [7] | PBM binding z-score [8] | PBM binding z-score [9] |
| --- | --- | --- | --- | --- | --- | --- | --- | --- | --- |
| CCGAGTAGGATACGAGGGGGCATTCAGTGCGAAT | 0.863 | 1.35 | 0.542 | 3.08 | 1.75 | 0.323 | 1.47 | 0.0307 | 1.08 |
| CCGAGTCGGTTACGAGGGGGCATTCAGTGCGAAT | 0.716 | 4.66 | 1.26 | 4.05 | 1.74 | -0.00257 | 0.709 | -0.212 | 0.329 |
| CTATGTAGGTTAAGGGGGTCATTAAGTTTGAAAG | 4.76 | 4.56 | 2.21 | 5.86 | 6 | 8.78 | 7.7 | 5.93 | 8.13 |
| CTATGTAGCTTAAGGGGGTCATTCAGTTTGAAAG | 4.38 | 4.44 | 3.06 | 6.2 | 5.27 | 3.24 | 4.6 | 2.16 | 3.67 |
| TCGAGTGGGTTACGGGGGCATTCAGGGATGAAGA | 2.78 | 3.03 | 1.26 | 5.08 | 4.26 | 5.66 | 5.53 | 3.59 | 4.84 |
| CTATGTAGGTTAAGGGGGTCATACAGTTTGAAAG | 5.2 | 5.02 | 1.99 | 6.22 | 6.21 | 8.81 | 8.13 | 6.16 | 8.11 |
| TCGAGTAGGTTACGGCGGCATTCAGGGATGAAGA | -0.0492 | 0.356 | -0.342 | 0.0226 | 1.32 | 0.838 | 1.73 | 1.18 | 1.43 |
| CTATGGAGGTTAAGGGGGTCATTCAGTTTGAAAG | 6.34 | 5.63 | 4.04 | 6.44 | 6.28 | 6.41 | 6.6 | 3.97 | 5.74 |
| CTATGTAGGTTAAGGGTGTCATTCAGTTTGAAAG | 0.954 | 1.2 | 0.0163 | 1.33 | 4.61 | 8.17 | 7.44 | 6.35 | 8.04 |
| CTATGTAGGTTCAGGGGGTCATTCAGTTTGAAAG | 5.43 | 5.56 | 4.57 | 6.31 | 5.86 | 5.72 | 6.22 | 3.18 | 5.1 |
| TCGAGTAGGTTACGGAGGCATTCAGGGATGAAGA | 0.282 | 0.497 | -0.597 | 0.121 | 1.57 | 1.39 | 1.81 | 1.08 | 1.75 |
| TCGAGTAAGTTACGGGGGCATTCAGGGATGAAGA | 1.79 | 1.83 | 0.43 | 4.1 | 2.64 | 1.06 | 1.98 | 1.45 | 1.77 |
| TCGAGTAGGTTAGGGGGGCATTCAGGGATGAAGA | 3.28 | 3.15 | 1.42 | 5.64 | 3.3 | 5.66 | 4.97 | 3.63 | 5.01 |
| CCGACTAGGTTACGAGGGGGCATTCAGTGCGAAT | 2.03 | 6.99 | 1.82 | 6.19 | 3.16 | 2.68 | 3.48 | 1.66 | 2.47 |
| TCGAGCAGGTTACGGGGGCATTCAGGGATGAAGA | 2.74 | 2.64 | 0.7 | 4.88 | 4.14 | 4.31 | 4.37 | 2.24 | 3.46 |
